# In PubChem BioAssay (NCATS):
# “And” between values parts separate entries of the source, which are not always exact repeats. Equal entries are not always repeated. A number with no mark means an inactive call. Inconclusive results are not listed. Where a call stands in place of a potency, no number is given. The source made the active and inactive calls. Calls come from the whole dose curve; as a rule, active = well fitted curve in the direction sought with a large enough effect; inconclusive = small, poorly fitted or top-dose-only effect, or another doubt; inactive = no such curve, though single readings can be large; an effect the other way counts as inactive or inconclusive.
# What was measured:
# [1] = biological target: Lysine-specific demethylase 5B (Homo sapiens) (UniProt Q9UGL1); assay: Optimization screen for KDM5B Histone Demethylases FDH coupled qHTS against the LOPAC library (AID 1347166)
# Chain of Lysine-specific demethylase 5B (Homo sapiens) (Q9UGL1 whole entry, looked up): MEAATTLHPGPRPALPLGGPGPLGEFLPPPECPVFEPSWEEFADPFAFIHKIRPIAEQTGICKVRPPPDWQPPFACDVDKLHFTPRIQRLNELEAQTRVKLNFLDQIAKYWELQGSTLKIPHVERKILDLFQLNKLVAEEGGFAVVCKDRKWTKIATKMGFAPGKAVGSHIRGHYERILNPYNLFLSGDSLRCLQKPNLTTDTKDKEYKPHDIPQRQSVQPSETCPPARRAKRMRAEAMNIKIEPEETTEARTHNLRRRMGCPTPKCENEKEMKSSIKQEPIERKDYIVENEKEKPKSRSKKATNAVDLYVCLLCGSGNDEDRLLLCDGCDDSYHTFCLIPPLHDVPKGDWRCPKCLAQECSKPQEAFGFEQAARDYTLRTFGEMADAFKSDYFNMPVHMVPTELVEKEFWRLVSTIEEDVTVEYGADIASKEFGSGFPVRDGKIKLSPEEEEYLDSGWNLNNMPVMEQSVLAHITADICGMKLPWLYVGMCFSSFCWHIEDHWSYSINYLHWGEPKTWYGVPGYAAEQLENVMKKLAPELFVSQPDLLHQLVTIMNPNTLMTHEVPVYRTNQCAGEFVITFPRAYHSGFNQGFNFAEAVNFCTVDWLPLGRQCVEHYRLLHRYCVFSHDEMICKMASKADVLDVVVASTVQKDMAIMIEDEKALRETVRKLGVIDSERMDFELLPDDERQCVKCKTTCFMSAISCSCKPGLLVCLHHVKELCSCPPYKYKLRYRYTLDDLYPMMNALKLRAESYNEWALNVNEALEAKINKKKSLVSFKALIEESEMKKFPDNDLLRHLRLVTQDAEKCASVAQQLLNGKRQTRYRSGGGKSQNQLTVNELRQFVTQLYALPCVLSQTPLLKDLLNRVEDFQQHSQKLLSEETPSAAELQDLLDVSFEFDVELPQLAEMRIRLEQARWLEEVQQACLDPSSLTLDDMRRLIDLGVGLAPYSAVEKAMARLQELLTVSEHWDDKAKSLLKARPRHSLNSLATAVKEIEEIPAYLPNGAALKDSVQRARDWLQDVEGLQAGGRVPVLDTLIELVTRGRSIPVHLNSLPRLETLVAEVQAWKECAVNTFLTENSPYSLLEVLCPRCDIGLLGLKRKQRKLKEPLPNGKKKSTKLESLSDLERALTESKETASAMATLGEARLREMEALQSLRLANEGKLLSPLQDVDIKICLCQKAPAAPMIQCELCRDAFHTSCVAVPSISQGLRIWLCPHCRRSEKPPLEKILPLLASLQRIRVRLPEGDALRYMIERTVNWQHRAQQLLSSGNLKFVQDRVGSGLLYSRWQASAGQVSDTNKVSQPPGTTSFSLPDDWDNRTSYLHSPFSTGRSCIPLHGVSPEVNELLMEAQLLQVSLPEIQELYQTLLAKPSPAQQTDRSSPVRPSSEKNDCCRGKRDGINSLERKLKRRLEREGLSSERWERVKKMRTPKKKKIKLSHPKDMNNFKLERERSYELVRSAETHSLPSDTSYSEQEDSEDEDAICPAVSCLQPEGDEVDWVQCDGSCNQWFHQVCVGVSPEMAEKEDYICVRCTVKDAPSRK
# Outline: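 KDM5BDeltaAP (200nM final) in 50mM HEPES pH 7.5, 0.01% Tween-20 was preincubated with compound for 10 min at room temperature. A substrate mix of 12.5uM H3K4Me3, 25uM a-ketoglutarate, ascorbate, Fe2+, NAD+ and formaldehyde dehydrogenase was then added. NADH fluorescence (340/450 nm) was read initially and after 30 min.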
# [2] = qHTS to identify inhibitors of the type 1 interferon - major histocompatibility complex class I in skeletal muscle: primary screen against the NCATS Pharmaceutical Collection (AID 1347407);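 note: luminescence of HiBiT knocked into endogenous HLA-B as interferon-induced MHC class I level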
# Outline: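 Immortalized human myoblasts (C25cl48) with HiBiT knocked into endogenous HLA-B*08:01 were stimulated with 4 ng/ml IFN-beta and treated with compounds (8-point, 1:5, top 46 uM final) for 24 h at 37 C; HiBiT lytic luminescence read.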
# [3] = qHTS for inhibitors of adenylyl cyclases using a fission yeast platform: a pilot screen against the NCATS LOPAC library (AID 1347410)
# Outline: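 S. pombe CHP2027 (AC9-GNAS-PDE4D2) carrying a PKA-repressed fbp1-GFP reporter was exposed to LOPAC compounds (final up to 57 µM) for 18 h at 30C in the dark, in EMM with histidine, lysine and uracil; GFP gain-of-signal read by laser scanning cytometry.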
# [4] = biological target: Protein phosphatase 1D (Homo sapiens) (UniProt O15297); assay: RapidFire Mass Spectrometry qHTS Assay for Modulators of WT P53-Induced Phosphatase 1 (WIP1) (AID 1347424);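 note: amount of dephosphorylated VEPPL-S-QETFS peptide product formed by WIP1; series mostly up to about 63 µM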
# Chain of Protein phosphatase 1D (Homo sapiens) (O15297 whole entry, looked up): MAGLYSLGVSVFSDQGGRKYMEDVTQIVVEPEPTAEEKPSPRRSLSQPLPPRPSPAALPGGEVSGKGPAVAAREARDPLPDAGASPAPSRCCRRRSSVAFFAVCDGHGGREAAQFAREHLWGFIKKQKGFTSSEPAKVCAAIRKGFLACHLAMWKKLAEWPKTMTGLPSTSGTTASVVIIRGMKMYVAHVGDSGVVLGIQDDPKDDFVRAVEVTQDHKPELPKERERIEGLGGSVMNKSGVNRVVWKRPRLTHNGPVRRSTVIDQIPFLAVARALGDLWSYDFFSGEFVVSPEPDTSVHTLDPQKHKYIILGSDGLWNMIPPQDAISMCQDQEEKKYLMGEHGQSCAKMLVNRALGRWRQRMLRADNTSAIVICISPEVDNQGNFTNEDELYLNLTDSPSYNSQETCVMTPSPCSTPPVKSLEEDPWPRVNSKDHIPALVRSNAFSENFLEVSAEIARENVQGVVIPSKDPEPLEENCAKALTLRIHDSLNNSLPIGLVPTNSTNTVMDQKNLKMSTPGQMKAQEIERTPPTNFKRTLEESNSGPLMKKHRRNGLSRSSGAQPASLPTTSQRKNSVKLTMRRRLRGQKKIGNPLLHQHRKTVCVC
# Outline: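 RapidFire mass spectrometry measured dephosphorylated peptide after 5 min room-temperature reaction of 2 uM VEPPL-pS-QETFS with 10 nM WIP1 (50 mM Tris-HCl pH 7.5, 30 mM MgCl2, 0.1 mM EGTA, BSA), following 1 hr compound preincubation; 1 uM isotope-labelled product standard.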
# [5] = biological target: Protein phosphatase 1D (Homo sapiens) (UniProt O15297); assay: Rhodamine-PBP qHTS Assay for Modulators of WT P53-Induced Phosphatase 1 (WIP1) (AID 1347425)
# Outline: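 Steps: enzyme with Rh-PBP sensor and compounds, room-temperature incubation of 1 hr, baseline read, addition of VEPPL-pS-QETFS (10 uM final), kinetic fluorescence reads at 525/598 nm. Activity equals final minus baseline signal.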
# [6] = Validation qHTS assay for inhibitors of Activation Induced Cytidine Deaminase (AID): UDG Counterscreen signal (AID 1347427)
# Outline: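 Fluorescence at 560 nm excitation, 665 nm emission reports UDG signal after 250 mM NaOH (2x) addition and 30 min. Enzymes (AID 1 uM, UDG 2 U/mL, at 4/3x) preincubated 10 min with compound, then 4 h with 4x 250 nM DJC20/DJC23 substrate at room temperature.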
# [7] = biological target: Single-stranded DNA cytosine deaminase (Homo sapiens) (UniProt Q9GZX7); assay: Validation qHTS assay for inhibitors of Activation Induced Cytidine Deaminase (AID): AID signal (AID 1347429)
# Chain of Single-stranded DNA cytosine deaminase (Homo sapiens) (Q9GZX7 whole entry, looked up): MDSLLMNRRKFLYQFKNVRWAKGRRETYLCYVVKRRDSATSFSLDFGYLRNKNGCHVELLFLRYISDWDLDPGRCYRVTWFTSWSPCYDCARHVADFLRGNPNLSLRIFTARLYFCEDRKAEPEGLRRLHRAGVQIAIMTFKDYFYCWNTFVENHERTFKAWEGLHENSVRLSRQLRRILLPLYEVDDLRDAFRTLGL
# Outline: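 Compounds (up to 114 uM final) are tested against AID plus UDG using DJC20/DJC23 FRET substrate. Reactions incubate 4 hr at room temperature, receive NaOH for 30 min, and are read at Ex 540/Em 590 nm.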
# [8] = Primary qHTS for inhibitors of La Crosse Virus (LACV) - induced cell death in SH-SY5Y cells (AID 1508616);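 note: top concentration of the series differs between compounds; higher means more rescue of cells from virus-induced death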
# Outline: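 Screening measures cell viability in LACV-infected SH-SY5Y cultures. Compound was added before virus (0.01 MOI), and ATP was detected by luminescence 6 days later.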
# [9] = biological target: Calcium and integrin-binding protein 1 (Homo sapiens) (UniProt Q99828); assay: Validation qHTS for Identification of Calcium Integrin Binding protein 1 (CIB1) Competitor (AID 1508618)
# Chain of Calcium and integrin-binding protein 1 (Homo sapiens) (Q99828 whole entry, looked up): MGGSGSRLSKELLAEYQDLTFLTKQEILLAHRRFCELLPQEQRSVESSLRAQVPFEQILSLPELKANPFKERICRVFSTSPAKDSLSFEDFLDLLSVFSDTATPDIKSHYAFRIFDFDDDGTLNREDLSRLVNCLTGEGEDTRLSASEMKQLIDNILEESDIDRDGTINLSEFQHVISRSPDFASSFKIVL
# Outline: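 In this qHTS validation, the LOPAC set (up to 114 uM) was tested for blocking CIB1 binding to a fluorescein-tagged alphaIIb peptide, with FP detection at 480/540 nm.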
# [10] = biological target: Calcium and integrin-binding protein 1 (Homo sapiens) (UniProt Q99828); assay: Primary qHTS for Identification of Calcium Integrin Binding Protein 1 (CIB1) Competitor (AID 1508620);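 note: GST tagged CIB1 binding a fluorescein labelled alphaIIb integrin peptide tracer; top concentration of the series differs between compounds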
# Outline: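 CIB1-GST (1 uM final) and compound incubated 15 min at room temperature before adding FITC-alphaIIb peptide tracer (100 nM final). Competition for binding read by fluorescence polarization (ex 480, em 540) after another 15 min at room temperature.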
# [11] = Confirmatory screen NINDS Rhodamine qHTS for Zika virus inhibitors (AID 1347161); details: purified enzyme assay, Rhodamine110 substrate fluorescence, 15 min; note: potency is the fitted concentration of half-maximal effect; nearly all actives have a fitted effect of over 60% in size
# Outline: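 Rhodamine110-peptide cleavage (1.5 µM substrate) by 25 nM linked NS2B-NS3 enzyme at pH 8.0 (Tris, Tween 20), after 15 min RT preincubation with compounds; 15-min fluorescence change normalized to controls and Hill-fitted.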
# [12] = system: Zika virus NS2B-NS3 protease (linked); assay: 384 well plate NINDS AMC confirmatory qHTS for Zika virus inhibitors (AID 1347163); note: potency is the fitted concentration of half-maximal effect; nearly all actives have a fitted effect of over 50% in size
# Outline: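 Enzyme (5, 30 or 60 nM final) first met test compounds for ~15 min. The AMC-tagged peptide Ac-VKTGKR-AMC followed at 30 microM. Fluorescence was then recorded at 25 min and scaled against no-enzyme and no-inhibitor wells.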
# [13] = system: Zika virus NS2B-NS3 protease (linked construct); assay: 384 well plate NINDS Rhodamine confirmatory qHTS for Zika virus inhibitors (AID 1347164); details: rhodamine-110 peptide substrate fluorescence;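 note: fluorescence from protease cleavage of Ac-LKRR-rhodamine 110 substrate; potency is the fitted concentration of half-maximal effect; nearly all actives have a fitted effect of over 65% in size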
# Outline: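 Linked protease at a final 5 nM, 30 nM or 60 nM was preincubated ~15 min with compounds, then given 10 microM Ac-LKRR-Rhodamine 110. Fluorescence (ex 485/em 538 nm) after 25 min in the dark at room temperature.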
# [14] = Vero cells viability qHTS for Zika virus inhibitors (AID 1347167); note: potency is the fitted concentration of half-maximal effect
# Outline: (§1)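 Luminescent ATP readout (CellTiter Glo) after 30 min at 37 degrees C gives viability; cells in DMEM + 4% FBS were treated 24 to 48 hours with compound, following overnight attachment.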
# [15] = HepG2 cells viability qHTS for Zika virus inhibitors (AID 1347168)
# Outline: as §1
# [16] = Tertiary RLuc qRT-PCR qHTS assay for Zika virus inhibitors (AID 1347169); note: potency is the fitted concentration of half-maximal effect; nearly all actives have a fitted effect of over 55% in size
# Outline: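 Vero cells (1,000 per well) plated overnight at 37 degrees C, treated with compound in DMSO, then infected with recombinant ZIKV-RLuc (Cambodian) at MOI 1-2 for 48-72 hrs. Live-cell Renilla luciferase substrate added; luminescence read after 1-1.5 hrs.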
# [17] = biological target: Calcium and integrin-binding protein 1 (Homo sapiens) (UniProt Q99828); assay: Confirmatory qHTS for Identification of Calcium Integrin Binding Protein 1 (CIB1) Competitor (AID 1508617); note: nearly all actives have a fitted effect of over 65% in size
# Outline: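 Binding competition between test compounds and fluorescent alphaIIb peptide for 1 uM CIB1-GST is monitored by FP at 480/540 nm. Final compound range is up to 114 uM; unlabeled peptide serves as reference competitor.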
# [18] = qHTS to identify inhibitors of the type 1 interferon - major histocompatibility complex class I in skeletal muscle: primary screen against the NCATS LOPAC collection (AID 1347405);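 note: lytic HiBiT luminescence reporting HLA-B protein level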
# Outline: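 IFN-beta-stimulated (4 ng/ml) HLA-B HiBiT knock-in myoblasts, compound-treated 24 hrs up to 46 uM final; signal via LgBiT complementation and furimazine luminescence.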
# [19] = qHTS to identify inhibitors of the type 1 interferon - major histocompatibility complex class I in skeletal muscle: primary screen against the NCATS Mechanism Interrogation Plate v5.0 (MIPE) Libary (AID 1347411); note: nearly all actives have a fitted effect of over 65% in size
# Outline: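 IFN-beta-driven (4 ng/ml) HLA-B-HiBit expression in CRISPR-tagged C25cl48 myoblasts; compounds 11-pt, 1:3, max 46 uM, 24 hr exposure; lytic NanoLuc complementation luminescence.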
structure (smiles),measurement,setting,value
CNC(=O)Oc1ccc2c(c1)[C@]1(C)CCN(C)[C@@H]1N2C,outcome,[1],inactive
same,Potency,[2],inactive
same,outcome,[3],inactive
same,outcome,[4],inactive
same,outcome,[5],inactive
same,Potency,[6],inactive
same,Potency,[7],inactive
same,outcome,[8],inactive
same,outcome,[9],inactive
same,outcome,[10],inactive
CCN(CC)CCNC(=O)c1cc(Cl)c(N)cc1OC,outcome,[1],inactive
same,Potency,[2],inactive
same,outcome,[3],inactive
same,outcome,[4],inactive
same,outcome,[5],inactive
same,Potency,[6],inactive
same,Potency,[7],inactive
same,outcome,[8],inactive
same,outcome,[9],inactive
same,outcome,[10],inactive
COCCOC(=O)C1=C(C)NC(C)=C(C(=O)OC/C=C/c2ccccc2)C1c1cccc([N+](=O)[O-])c1 (configuration not stated),outcome,[1],inactive
same,outcome,[3],inactive
same,outcome,[4],inactive
same,outcome,[5],inactive
same,Potency,[6],inactive
same,Potency,[7],inactive
same,outcome,[8],inactive
same,outcome,[9],inactive
same,outcome,[10],inactive
OCCN1CCN(CCCN2c3ccccc3Sc3ccc(Cl)cc32)CC1,outcome,[1],inactive
same,Potency,[2],inactive
same,outcome,[3],inactive
same,outcome,[4],inactive
same,outcome,[5],inactive
same,Potency,[6],inactive
same,Potency,[7],inactive
same,outcome,[8],inactive
COc1ccc(Cl)cc1C(=O)NCCc1ccc(S(=O)(=O)NC(=O)NC2CCCCC2)cc1,outcome,[1],inactive
same,Potency,[2],inactive
same,outcome,[3],inactive
same,Potency,[6],inactive
same,Potency,[7],inactive
same,outcome,[8],inactive
same,outcome,[10],inactive
Cc1cc(C(C#N)c2ccc(Cl)cc2)c(Cl)cc1NC(=O)c1cc(I)cc(I)c1O (configuration not stated),Potency,[11],2.78 µM (active) and 2.21 µM (active)
same,Potency,[12],4.47 µM (active)
same,Potency,[13],1.78 µM (active)
same,Potency,[14],13.1 µM (active)
same,outcome,[15],inactive
same,Potency,[16],6.58 µM (active) and 16.5 µM (active)
same,Potency,[2],inactive
same,outcome,[8],inactive
same,Potency,[17],inactive
NC1CCN(c2cccc(Cl)n2)CC1,outcome,[1],inactive
same,Potency,[2],inactive
same,outcome,[4],inactive
same,outcome,[5],inactive
same,Potency,[6],inactive
same,Potency,[7],inactive
same,outcome,[8],inactive
same,outcome,[10],inactive
C[C@]12C[C@H](O)[C@H]3[C@@H](CCC4=CC(=O)CC[C@@]43C)[C@@H]1CC[C@@H]2C(=O)CO,outcome,[1],inactive
same,Potency,[18],inactive
same,Potency,[2],inactive
same,outcome,[3],inactive
same,outcome,[4],inactive
same,outcome,[5],inactive
same,Potency,[6],inactive
same,Potency,[7],inactive
same,outcome,[8],inactive
same,outcome,[9],inactive
same,outcome,[10],inactive
CC(C)C(=O)c1c(C(C)C)nn2ccccc12,outcome,[1],inactive
same,Potency,[2],inactive
same,outcome,[3],inactive
same,outcome,[4],inactive
same,outcome,[5],inactive
same,Potency,[6],inactive
same,Potency,[7],inactive
same,outcome,[8],inactive
same,outcome,[9],inactive
same,outcome,[10],inactive
CC(=O)OCC(=O)[C@@]1(O)CC[C@H]2[C@@H]3CCC4=CC(=O)CC[C@]4(C)[C@H]3C(=O)C[C@@]21C,outcome,[1],inactive
same,Potency,[2],inactive
same,outcome,[3],inactive
same,Potency,[19],inactive
same,outcome,[5],inactive
same,Potency,[6],inactive
same,Potency,[7],inactive
same,outcome,[8],inactive
same,outcome,[9],inactive
same,outcome,[10],inactive
